Consider nine molecules from PubChem BioAssay (NCI).

A short description of experiment [1]: NCI Yeast Anticancer Drug Screen. Data for the rad50 strain (AID 155).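 Further: 0% = growth of vehicle-only cultures of the same strain.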 The settings on record: S. cerevisiae rad50 strain growth inhibition, active compounds read high. The method, boiled down:
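DNA repair mutant yeast, compound exposure, growth read-out; inhibition is taken relative to vehicle.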

Experiment [2] can be described thus: NCI Yeast Anticancer Drug Screen. Data for the mec2-1 strain (AID 157). The settings on record: S. cerevisiae mec2-1 strain, active compounds read high. The procedure, abridged:
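Yeast mec2-1 mutant treated with compound. Readout: growth inhibition vs vehicle controls.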

Experiment [3] in a line: NCI Yeast Anticancer Drug Screen. Data for the sgs1 mgt1 strain (AID 161).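 Further: 0% = growth of cultures given vehicle only.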 The settings on record: S. cerevisiae sgs1 mgt1 strain, active compounds read high. The procedure, abridged:
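Inhibition of yeast growth, normalised to vehicle-treated controls, is reported for a strain bearing genetic alterations in DNA damage repair.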

A short description of experiment [4]: NCI Yeast Anticancer Drug Screen. Data for the cln2 rad14 strain (AID 165).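 Further: 0% = growth equal to vehicle treated cultures.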 The settings on record: S. cerevisiae cln2 rad14 strain, active compounds read high. The method, boiled down:
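cln2 rad14 yeast strain; compound exposure; growth inhibition read vs vehicle controls.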

Experiment [5] in a line: NCI Yeast Anticancer Drug Screen. Data for the bub3 strain (AID 167). The conditions noted are these: S. cerevisiae bub3 mutant strain, active compounds read high. The method, boiled down:
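In this screen, a yeast mutant lacking normal mitotic checkpoint function is challenged with compound. Relative growth versus vehicle gives the inhibition value.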

Experiment [6] can be described thus: NCI Yeast Anticancer Drug Screen. Data for the mlh1 rad18 strain (AID 175). The conditions noted are these: S. cerevisiae mlh1 rad18 strain growth inhibition, active compounds read high. The method, boiled down: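 Yeast w/ defined DNA-repair lesions; compound exposure; growth vs vehicle controls → % inhibition.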
The mark [7] stands for this setting: at 5.0 µM (retest, dose inferred, filed as 0.5).
Setting [8] is: at 50.0 µM (retest, dose inferred, filed as 5.0).

SMILES strings stand for the structures. This is part of a sample that, as a whole, favours compounds with a hit. Of some 79,000 tested, about 15% had one in any assay. A number with no mark means an inactive call. Activity calls are given as the source filed them. No stated cut-off is given here; in the data, active means growth inhibition above about 70%; inactive means the rest.

On to `Cc1sc(Cc2ccccc2)nc1-c1ccc(N=Cc2ccc(N(CCOS(C)(=O)=O)CCOS(C)(=O)=O)cc2)cc1`, for which the growth inhibition is 53% in experiment [1] (setting [7]); 95% (active) in experiment [1] (setting [8]); 94% (active) in experiment [1] (at 50.0 µM); -10% in experiment [2] (setting [7]); 97% (active) in experiment [2] (setting [8]); 97.8% (active) in experiment [2] (at 50.0 µM). Besides, the growth inhibition is 32% in experiment [3] (setting [7]); 95% (active) in experiment [3] (setting [8]); 96.5% (active) in experiment [3] (at 50.0 µM); 38% in experiment [4] (setting [7]); 95% (active) in experiment [4] (setting [8]); 93.8% (active) in experiment [4] (at 50.0 µM). Further, the growth inhibition was 1% in experiment [5] (setting [7]); 94% (active) in experiment [5] (setting [8]); 91.3% (active) in experiment [5] (at 50.0 µM); 82% (active) in experiment [6] (setting [7]); 95% (active) in experiment [6] (setting [8]); 96.5% (active) in experiment [6] (at 50.0 µM).
On to `CC(CCC(=O)O)(Nc1ccc([N+](=O)[O-])cc1[N+](=O)[O-])C(=O)O` (configuration not stated), for which the growth inhibition is 51% in experiment [1] (setting [7]); 99% (active) in experiment [1] (setting [8]); 99.2% (active) in experiment [1] (at 50.0 µM); 41% in experiment [2] (setting [7]); 100% (active) in experiment [2] (setting [8]); 99.6% (active) in experiment [2] (at 50.0 µM). Besides, the growth inhibition was 52% in experiment [3] (setting [7]); 99% (active) in experiment [3] (setting [8]); 99.1% (active) in experiment [3] (at 50.0 µM); 18% in experiment [4] (setting [7]); 100% (active) in experiment [4] (setting [8]); 91.9% (active) in experiment [4] (at 50.0 µM). The growth inhibition in experiment [5] (setting [7]) was 34%; in experiment [5] (setting [8]), 100% (active); in experiment [5] (at 50.0 µM), 98.8% (active); in experiment [6] (setting [7]), 57%; in experiment [6] (setting [8]) it was 100% (active); in experiment [6] (at 50.0 µM), 98.8% (active).
Turning to `COc1ccc2ccc(OC)c(C=O)c2c1`, the growth inhibition in experiment [1] (setting [7]) is -158%; in experiment [1] (setting [8]), -119%; in experiment [1] (at 50.0 µM), 97.5% (active); in experiment [2] (setting [7]), -50%; in experiment [2] (setting [8]), -111%; in experiment [2] (at 50.0 µM), 10.2%. The growth inhibition in experiment [3] (setting [7]) was -65%; in experiment [3] (setting [8]), -60%; in experiment [3] (at 50.0 µM), -1%; in experiment [4] (setting [7]), -63%; in experiment [4] (setting [8]) it was -58%; in experiment [4] (at 50.0 µM), -28.2%. Also, the growth inhibition in experiment [5] (setting [7]) is -67%; in experiment [5] (setting [8]), -74%; in experiment [5] (at 50.0 µM) it was -25.6%; in experiment [6] (setting [7]) it was -144%; in experiment [6] (setting [8]), -107%; in experiment [6] (at 50.0 µM) it was 63.5%.
Consider `Cc1cc(Oc2nc(Cl)nc(C(Cl)(Cl)Cl)c2Cl)cc(C)c1N(C)C` (tested in a mixture with another compound), for which the growth inhibition in experiment [1] (setting [7]) was -5%; in experiment [1] (setting [8]) it was 10%; in experiment [1] (at 50.0 µM) it was 92.8% (active); in experiment [2] (setting [7]) it was -6%; in experiment [2] (setting [8]) it was -3%; in experiment [2] (at 50.0 µM) it was 95.8% (active). The growth inhibition in experiment [3] (setting [7]) is -2%; in experiment [3] (setting [8]), 10%; in experiment [3] (at 50.0 µM), 95.5% (active); in experiment [4] (setting [7]), -12%; in experiment [4] (setting [8]) it was -9%; in experiment [4] (at 50.0 µM), 91.9% (active). Moreover, the growth inhibition in experiment [5] (setting [7]) was 7%; in experiment [5] (setting [8]), 30%; in experiment [5] (at 50.0 µM), 92.6% (active); in experiment [6] (setting [7]), -8%; in experiment [6] (setting [8]), -5%; in experiment [6] (at 50.0 µM), 95.7% (active).
As to `Cc1cc(C(=O)c2ccccc2)ccc1O`, the growth inhibition was 2% in experiment [1] (setting [7]); 33% in experiment [1] (setting [8]); 48% in experiment [1] (at 50.0 µM); -6% in experiment [2] (setting [7]); 36% in experiment [2] (setting [8]); 36.9% in experiment [2] (at 50.0 µM). Moreover, the growth inhibition was 3% in experiment [3] (setting [7]); 47% in experiment [3] (setting [8]); 46.6% in experiment [3] (at 50.0 µM); -7% in experiment [4] (setting [7]); -16% in experiment [4] (setting [8]); -8.4% in experiment [4] (at 50.0 µM). The growth inhibition is -3% in experiment [5] (setting [7]); 3% in experiment [5] (setting [8]); 48.7% in experiment [5] (at 50.0 µM); -2% in experiment [6] (setting [7]); 36% in experiment [6] (setting [8]); 70.1% (active) in experiment [6] (at 50.0 µM).
For `CCOc1c(N=Nc2ccc(Cl)cc2)c(-c2ccccc2)nn1C(N)=S`, the growth inhibition in experiment [1] (setting [7]) is 3%; in experiment [1] (setting [8]), 90% (active); in experiment [1] (at 50.0 µM), 93.4% (active); in experiment [2] (setting [7]), -11%; in experiment [2] (setting [8]) it was 89% (active); in experiment [2] (at 50.0 µM), 94.7% (active). For the same molecule, the growth inhibition was 18% in experiment [3] (setting [7]); 92% (active) in experiment [3] (setting [8]); 93.9% (active) in experiment [3] (at 50.0 µM); -13% in experiment [4] (setting [7]); 87% (active) in experiment [4] (setting [8]); 93.3% (active) in experiment [4] (at 50.0 µM). The growth inhibition in experiment [5] (setting [7]) is 1%; in experiment [5] (setting [8]) it was 92% (active); in experiment [5] (at 50.0 µM) it was 92.4% (active); in experiment [6] (setting [7]) it was 0%; in experiment [6] (setting [8]), 90% (active); in experiment [6] (at 50.0 µM), 93.1% (active).
With `COc1ccc(/C=C2\NC(=O)NC2=O)cc1`, the growth inhibition in experiment [1] (setting [7]) is 0%; in experiment [1] (setting [8]), 7%; in experiment [1] (at 50.0 µM), -1.65%; in experiment [2] (setting [7]) it was -4%; in experiment [2] (setting [8]), 5%; in experiment [2] (at 50.0 µM), -6.8%. In addition, the growth inhibition in experiment [3] (setting [7]) is -1%; in experiment [3] (setting [8]), 3%; in experiment [3] (at 50.0 µM) it was -0.65%; in experiment [4] (setting [7]), -4%; in experiment [4] (setting [8]) it was -3%; in experiment [4] (at 50.0 µM), 24.1%. In addition, the growth inhibition was 27% in experiment [5] (setting [7]); 22% in experiment [5] (setting [8]); 6.25% in experiment [5] (at 50.0 µM); -1% in experiment [6] (setting [7]); 5% in experiment [6] (setting [8]); 18.6% in experiment [6] (at 50.0 µM).
Turning to `COc1ccc(/C=C2\CCC/C(=C\c3ccc(OC)cc3)C2=O)cc1`, the growth inhibition in experiment [1] (setting [7]) is 26%; in experiment [1] (setting [8]), -17%; in experiment [1] (at 50.0 µM), -5.5%; in experiment [2] (setting [7]), -9%; in experiment [2] (setting [8]), -17%; in experiment [2] (at 50.0 µM), -11.3%. In addition, the growth inhibition in experiment [3] (setting [7]) is 2%; in experiment [3] (setting [8]) it was -17%; in experiment [3] (at 50.0 µM) it was -2.1%; in experiment [4] (setting [7]), -21%; in experiment [4] (setting [8]), -20%; in experiment [4] (at 50.0 µM), -72.2%. The growth inhibition in experiment [5] (setting [7]) is -5%; in experiment [5] (setting [8]), -5%; in experiment [5] (at 50.0 µM), 1.05%; in experiment [6] (setting [7]), -8%; in experiment [6] (setting [8]), -14%; in experiment [6] (at 50.0 µM), 9.55%.
In the case of `Oc1c(Br)cc(Cl)cc1Br`, the growth inhibition in experiment [1] (setting [7]) is -4%; in experiment [1] (setting [8]), 98% (active); in experiment [1] (at 50.0 µM), 93.5% (active); in experiment [2] (setting [7]) it was 5%; in experiment [2] (setting [8]), 99% (active); in experiment [2] (at 50.0 µM) it was 98% (active). Also, the growth inhibition was 4% in experiment [3] (setting [7]); 99% (active) in experiment [3] (setting [8]); 86.5% (active) in experiment [3] (at 50.0 µM); -11% in experiment [4] (setting [7]); 98% (active) in experiment [4] (setting [8]); 90.5% (active) in experiment [4] (at 50.0 µM). Further, the growth inhibition is -6% in experiment [5] (setting [7]); 97% (active) in experiment [5] (setting [8]); 96% (active) in experiment [5] (at 50.0 µM); 3% in experiment [6] (setting [7]); 96% (active) in experiment [6] (setting [8]); 97.5% (active) in experiment [6] (at 50.0 µM).
